This is a sample that favours compounds with a hit; in the whole collection about 12% have one here.
BAZ2B block = BAZ2B (human) inhibition; 4.4% of 360,000 active; AID 504333; AlphaScreen BAZ2B-H3K14Ac peptide displacement; Potency, µM (highest dose often 114 µM), actives largely listed as inhibitors; further: nearly all actives have a fitted effect of over 60% in size
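BAZ2B (50 nM) with biotin-H3(5-23)K14Ac peptide (50 nM) in PBS pH 7.4, 0.01% Tween-20, preformed 30 min, then compound 30 min at room temperature; top concentration 110uM. AlphaScreen streptavidin donor/nickel chelate acceptor beads (10 ug/mL final), 20 min dark, signal read.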
L3MBTL1 block = blocks human L3MBTL1 | AlphaScreen L3MBTL1–H3K9me1 peptide binding | Potency, µM (top dose mostly 57.1 µM), most hits filed as inhibitors | 0.66% of 230,000 active | AID 485360; further: nearly all actives have a fitted effect of over 60% in size
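First, the protein-peptide complex forms for 30 min at room temperature (L3MBTL1 50 nM, biotinylated H3K9me1 peptide 75 nM). Next, compounds are pin-transferred and incubated 30 min. Finally, AlphaScreen beads are added and read after 30 min.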
HP1b chromo inh = HP1-beta chromodomain-methylated histone interaction inhibition; P83916; AlphaScreen HP1-beta / biotin-H3K9me3 peptide binding; Potency, µM (titrated, usually from 114 µM), usual class: inhibitors; 0.56% of 390,000 active; AID 540317; further: nearly all actives have a fitted effect of over 70% in size
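Compound inhibition of the preformed complex between 50 nM HP1-beta and 50 nM biotinylated H3K9me3 peptide was read by AlphaScreen. Buffer was PBS pH 7.4 with 0.01% Tween-20. Incubations ran 30 min at room temperature, with 10 ug/mL donor/acceptor beads.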
G9a block = G9a (human) methyltransferase inhibition; 8.8% of 350,000 active; Potency, µM (top dose mostly 102 µM), usual class: inhibitors; G9a H3K9 monomethylation, AlphaScreen, 2 h; further: nearly all actives have a fitted effect of over 75% in size
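G9a (20 nM) was preincubated 15 min with compound, then reacted 2 h at room temperature with 500 nM biotin-H3K9 peptide and 20 µM SAM. Monomethyl-H3K9 detected by AlphaScreen using anti-H3K9me1 antibody.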
JMJD2A Tudor inh = blocks the human JMJD2A Tudor domain | O75164 | AlphaScreen JMJD2A-Tudor / H3K4me3 peptide binding | AID 504339 | Potency, µM (doses to about 114 µM), most hits filed as inhibitors | 4.4% of 390,000 active; further: nearly all actives have a fitted effect of over 50% in size
Sfp inh = blocks B. subtilis Sfp PPTase activity; Q9F4F7; Biochemical Sfp PPTase activity, qHTS; Potency, µM, usual class: inhibitors; 3.5% of 310,000 active;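 further: the enzyme is Sfp with the accession as filed and its product quenches rhodamine fluorescence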
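Fluorescence-quenching assay with 15 nM Sfp, 5 uM rhodamine-CoA and 12.5 uM BHQ-2-labelled ybbR peptide in pH 7.6 Hepes/MgCl2 buffer. Enzyme was pre-incubated with compound for 15 min at room temperature. Rate was taken from the 30-min fluorescence change (525/598 nm).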
Numbers stand for hits; [ ] = dose if it differs, or a comment. The call rests on the fitted dose curve; in most records, active means well fitted curve in the direction sought with a large enough effect; inconclusive means small, poorly fitted or top-dose-only effect, or another doubt; inactive means no such curve, though single readings can be large; an effect the other way counts as inactive or inconclusive.

Screening COc1ccc(Cn2c(=O)c3cccnc3n(CC(=O)Nc3ccc(C)c(F)c3)c2=O)cc1 returned BAZ2B block inactive, HP1b chromo inh inactive, G9a block inactive and JMJD2A Tudor inh inactive.
For CC(Cl)OC(=O)Nc1cccc2cccnc12 (stereo not given) the results were HP1b chromo inh inactive and JMJD2A Tudor inh inconclusive.
CN(C)S(=O)(=O)c1ccc(C(=O)Nc2ccccc2C(=O)NCCCN2CCOCC2)cc1 was read as BAZ2B block inactive, L3MBTL1 block inactive, HP1b chromo inh inactive, G9a block inactive[12.7 µM] and JMJD2A Tudor inh inactive.
For Cc1nnsc1-c1nc2ccccc2[nH]1 the results were L3MBTL1 block inactive, HP1b chromo inh inactive, G9a block 28µM, JMJD2A Tudor inh inactive and Sfp inh inactive.
`CN(C)CCCNC(=O)C[C@H]1C[C@H](C(=O)N2CCCCC2)[C@@]2(CCc3ccccc3)c3[nH]c4cc(-c5ccco5)ccc4c3CCN2C1=O` gave L3MBTL1 block inconclusive, HP1b chromo inh inconclusive and JMJD2A Tudor inh 50µM.
Screening CC(=O)N(C[C@@H](C)C(=O)O)c1c(I)cc(I)c(N)c1I returned G9a block inactive[21.5 µM] and Sfp inh inactive.
Screening CCOc1ccc(C(=O)NN2C(=O)C3C4C=CC(O4)C3C2=O)cc1 (stereo not given) returned BAZ2B block inactive, L3MBTL1 block inactive, HP1b chromo inh inactive, G9a block 6.3µM, JMJD2A Tudor inh inactive and Sfp inh 28µM.
`COC(=O)c1ccc(CS(=O)(=O)c2ccc(F)cc2)o1` gave BAZ2B block inactive, HP1b chromo inh inactive, G9a block 71µM, JMJD2A Tudor inh inactive and Sfp inh inactive.
`CC(=O)Nc1ccc2c(c1)Cc1cc(N3C(=O)C=CC3=O)ccc1-2` gave HP1b chromo inh inconclusive and JMJD2A Tudor inh 7.08µM.
Screening O=C(Nc1cc(C(F)(F)F)ccc1N1CCOCC1)c1ccncc1 returned L3MBTL1 block inactive, HP1b chromo inh inactive and JMJD2A Tudor inh inactive.
Screening CC(=O)Oc1c(C)c2c3c(c1OC(C)=O)[C@@H](C)CC[C@@H]3[C@@H](C)C[C@H]2C=C(C)C returned BAZ2B block inactive, L3MBTL1 block inactive, HP1b chromo inh inactive, G9a block inactive[0.501 µM] and JMJD2A Tudor inh inactive.
Screening COc1ccccc1/C=C/C=N/n1c(-c2ccccn2)n[nH]c1=S returned BAZ2B block 14µM, L3MBTL1 block inconclusive, HP1b chromo inh inactive, G9a block 1.6µM, JMJD2A Tudor inh 8.9µM and Sfp inh inactive.
Screening Cc1ccc(C(=O)N2CCCCC2C(=O)O)cc1S(=O)(=O)N1CCCCC1 (stereo not given) returned L3MBTL1 block inactive, HP1b chromo inh inactive and JMJD2A Tudor inh inactive.
`C=CCN1C(=O)/C(=C/c2ccc(OC(C)=O)c(OCC)c2[N+](=O)[O-])SC1=S` gave BAZ2B block 11µM, L3MBTL1 block 40µM, HP1b chromo inh 16µM, G9a block 6.3µM, JMJD2A Tudor inh 25µM and Sfp inh 16µM.
`CN(C(=O)CSc1nnc(-c2cccs2)o1)C1CCS(=O)(=O)C1` (stereo not given) gave BAZ2B block inactive, L3MBTL1 block inactive, HP1b chromo inh inactive, G9a block inactive, JMJD2A Tudor inh inactive and Sfp inh inactive.
NC(=S)N/N=C1\CC(n2nnnc2-c2ccccc2)C2COC1O2 (stereo not given) was read as BAZ2B block inactive, HP1b chromo inh inactive, G9a block inconclusive, JMJD2A Tudor inh inactive and Sfp inh inactive.
Screening O=C(NCCCN1CCCC1)c1ccc(CS(=O)(=O)c2ccc(Br)cc2)o1 returned BAZ2B block inactive, HP1b chromo inh inactive, G9a block 56µM, JMJD2A Tudor inh inactive and Sfp inh inactive.
For CCN(c1ccc(NC(=O)CSc2nnc3nc(C)cc(C)n23)cc1)C(C)C the results were BAZ2B block inconclusive, HP1b chromo inh inactive, G9a block 44.7µM, JMJD2A Tudor inh inactive and Sfp inh inactive.
Screening Fc1ccc(-n2c(-c3ccc4ccccc4n3)n[nH]c2=S)cc1Cl returned BAZ2B block inactive, L3MBTL1 block inactive, HP1b chromo inh inactive, G9a block inconclusive, JMJD2A Tudor inh inactive and Sfp inh inactive.
Screening Cc1cc(NC(=O)/C(C#N)=C/c2ccco2)n(-c2ccccc2)n1 returned BAZ2B block inactive, L3MBTL1 block inactive, HP1b chromo inh inactive, G9a block inactive, JMJD2A Tudor inh inactive and Sfp inh inactive.
Screening COc1cccc(/C=C/C(=O)c2ccc(NS(=O)(=O)c3ccc(C)cc3)cc2)c1 returned BAZ2B block inconclusive, L3MBTL1 block inactive, HP1b chromo inh inactive, G9a block 2.51µM, JMJD2A Tudor inh inconclusive and Sfp inh inactive.
For O=C(O)COc1ccc(/C=C/C(=O)c2ccc(C3CCCCC3)cc2)cc1 the results were BAZ2B block inactive, HP1b chromo inh inactive, G9a block 22µM, JMJD2A Tudor inh inactive and Sfp inh inactive.
Screening Cc1ccc(CN(Cc2ccco2)C(=O)c2oc3c(C)c(C)ccc3c2C)cc1 returned BAZ2B block inactive, HP1b chromo inh inactive, G9a block inactive and JMJD2A Tudor inh inactive.
Screening Cc1ccc(NS(=O)(=O)c2ccc(C(=O)N3CCOCC3)cc2)cc1 returned BAZ2B block inactive, L3MBTL1 block inactive, HP1b chromo inh inactive, G9a block inactive and JMJD2A Tudor inh inactive.
Screening Cc1nc2ncnn2c(N2CCN(C(=O)Cc3cccs3)CC2)c1C returned BAZ2B block 50µM, HP1b chromo inh inactive, G9a block inactive, JMJD2A Tudor inh inconclusive and Sfp inh inactive.
For C/C=C/CSc1nc2c(c(=O)[nH]c(=O)n2C)n1Cc1ccc(C)cc1 the results were BAZ2B block inactive, L3MBTL1 block inactive, HP1b chromo inh inactive, G9a block 4.47µM, JMJD2A Tudor inh inactive and Sfp inh inconclusive.
Screening Cc1ccc2cc(CN(C)C(=O)c3cccc(Cl)c3)c(=O)[nH]c2c1 returned BAZ2B block inactive, HP1b chromo inh inactive, G9a block inactive and JMJD2A Tudor inh inactive.
Screening COc1ccc(C2=NS(=O)(=O)N(C)C(C(=O)Nc3ccc(OC(F)(F)F)cc3)=C2)cc1 returned BAZ2B block inactive, HP1b chromo inh inactive, G9a block 14.1µM and JMJD2A Tudor inh inactive.
CCOC(=O)c1[nH]c2ccccc2c1NC(=S)Nc1cccc(C)c1C was read as BAZ2B block inconclusive, L3MBTL1 block inactive, HP1b chromo inh inactive, G9a block 45µM, JMJD2A Tudor inh inconclusive and Sfp inh inconclusive.
`CCCCCCN(C(=O)CCCCCN1C(=O)NC(c2ccc(-c3ccccc3)cc2)C(C(=O)OCc2ccccc2)=C1C)C(C(=O)NCCCC)c1ccc(OCC(=O)O)c(C(=O)O)c1` (stereo not given) gave Sfp inh inactive.
For CCc1ccc(Nc2nc3c(S(=O)(=O)c4cccc(Cl)c4)nnn3c3ccsc23)cc1 the results were BAZ2B block inactive, HP1b chromo inh inactive, G9a block inactive and JMJD2A Tudor inh inactive.
